Here are results for 45 molecules from PubChem BioAssay AID1851 (National Center for Advancing Translational Sciences (NCATS), 2009).

In all, about 16,000 compounds went through this assay and about 5,700 (36%) were called active. Inconclusive results (about 24%) are left out. Some of the results follow. Unmarked numbers belong to inactive results. The call rests on the fitted dose curve; in most records, active means well fitted curve in the direction sought with a large enough effect; inconclusive means small, poorly fitted or top-dose-only effect, or effect the other way; inactive means no such curve, though single readings can be large or run the other way.

The AC50 is the concentration giving half of the maximal activity seen.
On the % scale 0 is the no-effect control and ±100 the full control effect.

In the assay the target is Cytochrome P450 1A2 (Homo sapiens) (UniProt P05177). In words: Cytochrome panel assay with activity outcomes. To be noted: recombinant CYP, pro-luciferin dealkylation, luminescence, p450-cyp1a2; series mostly up to 57.1 µM; activity, negative = inhibition: at the top concentration.
Cytochrome P450 1A2 (Homo sapiens), sequence (P05177 whole entry, looked up): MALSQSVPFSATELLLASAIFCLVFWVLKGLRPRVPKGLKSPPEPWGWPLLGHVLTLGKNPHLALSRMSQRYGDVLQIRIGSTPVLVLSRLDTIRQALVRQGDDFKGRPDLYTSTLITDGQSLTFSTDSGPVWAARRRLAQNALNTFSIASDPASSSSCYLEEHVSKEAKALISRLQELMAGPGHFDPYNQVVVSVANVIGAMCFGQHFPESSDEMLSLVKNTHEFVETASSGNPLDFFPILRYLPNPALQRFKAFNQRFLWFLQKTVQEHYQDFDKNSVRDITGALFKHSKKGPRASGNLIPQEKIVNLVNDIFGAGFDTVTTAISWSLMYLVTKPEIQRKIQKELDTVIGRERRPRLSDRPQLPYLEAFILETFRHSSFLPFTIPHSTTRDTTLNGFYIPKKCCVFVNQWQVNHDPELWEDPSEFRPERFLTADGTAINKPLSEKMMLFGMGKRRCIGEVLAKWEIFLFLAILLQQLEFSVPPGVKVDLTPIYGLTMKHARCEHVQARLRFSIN
For the molecule `C[C@H](Br)C(=O)N[C@H](CO)C(=O)O`, the activity, negative = inhibition was -13.1% [at 11.4 µM].

With `c1cncc(CNc2cc(-c3ccc4c(c3)OCO4)ncn2)c1`, the AC50 was 251 nM (active).

With `COC(=O)N1CCC2(CCCN(C)C2)CC1`, the “activity, negative = inhibition” value is 2.96%.

Regarding `COc1cc2c(c(OC)c1OC)-c1ccc(O)c(=O)cc1[C@H](N)CC2`, the activity, negative = inhibition was -4.6% [at 25.6 µM].

Take `COC(=O)[C@H](N)CCCN=C(N)N[N+](=O)[O-]`: the “activity, negative = inhibition” value is -6.84%.

As to `Cc1cc2c(C(F)(F)F)cc(=O)oc2c2c1NCCC2`, the AC50 was 100 nM (active).

Consider `CNCCc1c[nH]c2ccc(O)cc12`, for which the “activity, negative = inhibition” value is -22.8%.

`C[C@]1(O)CC[C@H]2[C@@H]3[C@@H](O)CC4=CC(=O)CC[C@@]4(C)[C@H]3CC[C@]21C`: the “activity, negative = inhibition” value is 1.44% [at 2.29 µM].

Turning to `COC(=O)[C@@H]1[C@@H](O)[C@@]2(O)c3c(OC)cc(OC)cc3O[C@@]2(c2ccc(OC)cc2)[C@H]1c1ccccc1`, the activity, negative = inhibition is -2.88% [at 11.4 µM].

Regarding `Cc1cc(NC(=O)CCC(=O)N2CCC3(CC2)OCCO3)no1`, the “activity, negative = inhibition” value is -14.7%.

As to `COc1ccc(-n2nc(C(F)(F)F)cc2-c2ccc(Cl)cc2)cc1`, the concentration at half-maximal activity (AC50) was 501 nM (active).

Take `CCN1C[C@]2(C)CC[C@H](OC)[C@@]34[C@@H]2[C@H](OC(C)=O)[C@]2(OCO[C@@]25C[C@@H](OC)[C@@H]2C[C@@]3(O)[C@H]5[C@@H]2OC)[C@H]14`: the activity, negative = inhibition was -3.74% [at 25.6 µM].

Turning to `Clc1cncc(N2CCNCC2)n1`, the concentration at half-maximal activity (AC50) is 2000 nM (active).

On to `NS(=O)(=O)c1cc([C@@]2(O)NC(=O)c3ccccc32)ccc1Cl`, for which the activity, negative = inhibition is -4.19% [at 25.6 µM].

Turning to `C=C[C@@H]1CN2CC[C@H]1C[C@H]2[C@H](O)c1ccnc2ccccc12`, the “activity, negative = inhibition” value was -18.2% [at 11.4 µM].

With `N[C@@H]1CCc2cc(O)c(O)cc2C1`, the “activity, negative = inhibition” value is -3.23%.

For `c1csc(CN2CC3(CCNCC3)C2)n1`, the “activity, negative = inhibition” value was 12.5%.

With `O=C(c1ccccc1F)c1cn(CC(=O)N2CCOCC2)c2ccccc12`, the “activity, negative = inhibition” value is 0.466%.

Consider `COc1ccc2c(c[n+](C)c3c4cc5c(cc4ccc23)OCO5)c1OC`, for which the concentration at half-maximal activity (AC50) was 10000 nM (active).

`CC(=O)N[C@@H]1CCSC1=O`: the activity, negative = inhibition was -5.47% [at 25.6 µM].

For the molecule `CCOCCN1CCC(OC(C)=O)C(C)C1` (stereo not given), the “activity, negative = inhibition” value is -3.38%.

As to `CC(C)[C@@]1(NC(=O)[C@@H]2C[C@H]3c4cccc5[nH]cc(c45)C[C@@H]3N(C)C2)O[C@]2(O)[C@H]3CCCN3C(=O)CN2C1=O`, the “activity, negative = inhibition” value is -12.6% [at 25.6 µM].

As to `O=C(O)[C@H]1[O][Sb][O][C@@H](C(=O)O)C1O` (stereo not given in full), the activity, negative = inhibition is -15% [at 2.29 µM].

With `CC(C)c1ccc2c(c1)c(SC(C)(C)C)c(CC(C)(C)C(=O)O)n2Cc1ccc(Cl)cc1`, the AC50 was 25100 nM (active).

With `COC(=O)Nc1nc2ccc(C(=O)c3cccs3)cc2[nH]1`, the concentration at half-maximal activity (AC50) is 1580 nM (active).

As for `C[C@H]1CC[C@@]2(NC1)O[C@@H]1C[C@H]3[C@@H]4CC=C5C[C@@H](O)CC[C@]5(C)[C@@H]4CC[C@]3(C)[C@@H]1[C@@H]2C`, the “activity, negative = inhibition” value is -7.71% [at 25.6 µM].

Consider `COC(=O)NC/C=C\c1nc(CC/C=C\C(=O)O[C@H]2C[C@H]3CC(=O)O[C@@H](/C=C\CC(C)C)C[C@@H]4CC[C@H](C)[C@H](C[C@@H](OC)C[C@H](C2)O3)O4)co1`, for which the activity, negative = inhibition is 3.2% [at 11.4 µM].

Regarding `C[As+](C)(c1ccc(Br)c([N+](=O)[O-])c1)c1ccc(Br)c([N+](=O)[O-])c1.O=[N+]([O-])O`, the activity, negative = inhibition is -12.7% [at 11.4 µM].

`CN(N=O)C(=O)N[C@H]1C(O)OC(CO)[C@@H](O)[C@H]1O` (stereo not given in full): the “activity, negative = inhibition” value was -13.1%.

With `O=C1C=CC(=O)c2c1ccc1c2ccc2ccccc21`, the AC50 is 794 nM (active).

`CNC(C)(C)Cc1ccccc1`: the “activity, negative = inhibition” value is -1.89% [at 25.6 µM].

Regarding `Cc1ccc(N(C)C(=O)Oc2cccc3ccc(C)nc23)cc1`, the AC50 was 12600 nM (active).

Consider `CCOc1ccc(C2C(C#N)=C(N)Oc3c2c(=O)oc2ccccc32)cc1` (stereo not given), for which the half-maximal activity concentration (AC50) was 5010 nM (active).

As to `NP(N)(=O)NC(=O)c1ccc(F)cc1`, the “activity, negative = inhibition” value was -12%.

On to `NCCc1ccc(S(=O)(=O)O)cc1[N+](=O)[O-]`, for which the “activity, negative = inhibition” value was -6.66% [at 11.4 µM].

For the molecule `c1ccc2c(c1)Sc1ccccc1N2C[C@H]1CN2CCC1CC2`, the activity, negative = inhibition was -5.29% [at 11.4 µM].

For the molecule `O=C(O)[C@H]1CCN1`, the “activity, negative = inhibition” value was 0.0533%.

Turning to `CN1CCc2cc3c(cc2[C@@H]1O)OCO3`, the activity, negative = inhibition is -10.2% [at 25.6 µM].

On to `CCOC(=O)[C@@H]1[C@@H]2c3ccccc3-c3ccccc3[C@H]2C[C@H]1O`, for which the AC50 is 631 nM (active).

With `C[Se]C[C@@H](N)C(=O)O`, the “activity, negative = inhibition” value is 0.0958%.

As to `CC[C@]1(OC(=O)CN)C(=O)OCc2c1cc1n(c2=O)Cc2cc3ccccc3nc2-1`, the “activity, negative = inhibition” value is -17.6% [at 2.29 µM].

On to `O=C(Oc1ccccc1)N1CCC2(CCN(Cc3nccs3)CC2)CC1`, for which the “activity, negative = inhibition” value was -4.58%.

As for `O=C1c2cc([N+](=O)[O-])ccc2-c2ccc3c4ccc5c6c(ccc(c7ccc1c2c73)c64)C(=O)c1cc([N+](=O)[O-])ccc1-5`, the AC50 was 794 nM (active).

For the molecule `C(#CCN1CCCC1)CN1CCCC1`, the “activity, negative = inhibition” value was 1.87% [at 25.6 µM].

As for `N=C1c2ccccc2CN1NC(=O)c1ccc(F)cc1`, the “activity, negative = inhibition” value was -18%.
